System: Vero E6 infected with SARS-CoV-2
Experiment: inhibition of SARS-CoV-2 cytopathic effect; higher = more antiviral protection, active = above 15
Details: 48 h

Measured: inhibition of SARS-CoV-2 cytopathic effect

Nc1nc(O)c2[nH]nnc2n1 [azaguanine-8]
inactive: 1 nM 1.2% | 8.33 nM 2% | 100 nM 1.6% | 833.33 nM 1.36% | 10000 nM 6.36%

Cc1oc2ccccc2c1CNC(=O)NCc1cccs1
inactive: 1 nM -0.41% | 8.33 nM 1.63% | 100 nM 0.18% | 833.33 nM -0.46% | 10000 nM 3.09%

COC(=O)Nc1ccc(-c2nc(N3CCOCC3)c3cnn(C4CCN(C(=O)OC)CC4)c3n2)cc1
inactive: 1 nM 1.39% | 8.33 nM 1.76% | 100 nM 4.01% | 833.33 nM 0.99% | 10000 nM 2.63%

CC(=O)NCCc1c(Cc2ccccc2)[nH]c2ccccc12 [luzindole]
inactive: 1 nM 5.27% | 8.33 nM 4.35% | 100 nM 1.82% | 833.33 nM 3.18% | 10000 nM 3.21%

C=CC(=O)Nc1cc(Nc2nccc(-c3c[nH]c4ccccc34)n2)c(OC)cc1N(C)CCN(C)C
inactive: 1 nM -3.07% | 8.33 nM -6.83% | 100 nM -10.5% | 833.33 nM -13.9% | 10000 nM -12.3%

C#CC1(OCC(O)CN2CCN(c3cccc(C(F)(F)F)c3)CC2)CCCCC1 (stereo not given) [terciprazine]
inactive: 1 nM 0.45% | 8.33 nM -1.84% | 100 nM -0.67% | 833.33 nM 3.5% | 10000 nM -3.3%

O=C(CC(c1ccccc1)c1ccccc1)N1CCN(C(c2ccccc2)c2ccccc2)CC1
inactive: 1 nM -0.56% | 8.33 nM -1.82% | 100 nM -3.93% | 833.33 nM 1.53% | 10000 nM 3.27%
